This is a sample that favours compounds with a hit; in the whole collection about 2.8% have one here.
proKLK7 act – proKLK7 (human) activation, primary screen; activation, % at 7 µM; actives 0.9% (n = 370,000); purified proKLK7, EDANS-DABCYL substrate fluorescence; 100% is mature enzyme control, 0% vehicle; AID 652039; P49862;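 active = activation above the mean of all tested compounds plus 3 SD, computed per campaign excluding outliers beyond control limits, cut at about 13% in these data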
Target sequence (P49862 whole entry, looked up): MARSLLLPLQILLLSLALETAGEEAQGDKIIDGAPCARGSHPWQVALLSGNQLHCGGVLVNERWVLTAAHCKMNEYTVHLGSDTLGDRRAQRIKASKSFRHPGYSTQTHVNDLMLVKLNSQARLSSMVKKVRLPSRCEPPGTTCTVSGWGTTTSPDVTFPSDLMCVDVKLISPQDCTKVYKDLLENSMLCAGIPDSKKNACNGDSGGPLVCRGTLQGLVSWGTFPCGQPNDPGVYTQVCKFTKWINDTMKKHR
SMARCA2 activ – activators of SMARCA2 function. actives 1% (n = 370,000). AID 652017. MG213 cells, MMTV-luciferase reporter, dexamethasone, overnight. activation, % at 9.1 µM; in the data active = activation above about 7.8%;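 also: 0% = vehicle wells and 100% = reference activator wells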
MsrA inhibitor – inhibits bovine methionine sulfoxide reductase A | purified bovine MsrA, absorbance read-out | inhibition, % at 15.5 µM | actives 0.75% (n = 360,000); in the data active = inhibition above about 4.5%;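 also: 0% = vehicle wells with enzyme and 100% = reference inhibitor wells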
bovine MsrA act – activates bovine MsrA enzyme. purified bovine MsrA, absorbance read-out. activation, % at 10.6 µM. actives 0.3% (n = 360,000). AID 602163; in the data active = activation above about 7.5%;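 also: 0% = vehicle and 100% = reference activator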
proKLK7 act conf – proKLK7 activation, confirmation. AID 686949. shares compounds with proKLK7 act. actives 68% (n = 3,200). activation, % at 7 µM. purified proKLK7, EDANS-DABCYL substrate fluorescence; scaled: vehicle 0, mature enzyme 100;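 active = activation, as change over the incubation, above the mean of all tested compounds plus 3 SD, cut at about 13% in these data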
EDANS interfere – optically interferes with EDANS-DABCYL signal, flagging KLK7 hits; actives 80% (n = 3,200); shares compounds with proKLK7 act; activation, % at 7 µM; AID 686952; EDANS-DABCYL substrate fluorescence interference, no enzyme, 4 h; solvent 0%, active enzyme control 100%;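 active = activation above the all-compound mean plus 3 SD, ignoring values outside control-based bounds, cut at about 4.8% in these data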;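 also: value is the 4 h activation minus the activation read at time zero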
K7 EDANS ctr – EDANS fluorescence interference in dose response, no enzyme. shares compounds with proKLK7 act. EDANS-DABCYL peptide fluorescence interference. EC50, µM. actives 20% (n = 250). AID 720493;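 active = compounds that raise the fluorescence signal in this interference counterscreen, with EC50 at or below 10 µM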;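 also: intact quenched peptide substrate alone read at 355 nm excitation and 520 nm emission; signal is fluorescence gain from T0 to T4 after four hours at room temperature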
An asterisk follows results filed as active; i = inactive; / = no result given.

SMILES | proKLK7 act | SMARCA2 activ | MsrA inhibitor | bovine MsrA act | proKLK7 act conf | EDANS interfere | others
Cc1cc(=O)oc2cc(NC(=O)c3ccccc3Cl)ccc12 | 13* | 6 | 1 | -4 | 12 | 12*
CCN(CC)C(=O)c1ccc2sc([C@@H]3O[C@H](CO)[C@H](O)[C@H](O)[C@H]3O)nc2c1 | 0 | 2 | 0 | -3 | / | /
COc1ccc(-n2sc3c(c2=S)-c2cc(OC)ccc2NC3(C)C)cc1 | 0 | -1 | -1 | -5 | / | /
Cc1ccc(-n2sc3ccccc3c2=O)cc1S(=O)(=O)N1CCCCC1 | 0 | 0 | 1 | 4 | / | /
C=CCn1c(=O)c(C#N)cc2c(=O)n3ccccc3nc21 | 39* | 2 | 1 | 2 | 67* | 83*
CCNC(=S)NNC(=O)c1cccn(Cc2ccc(Cl)cc2)c1=O | 22* | -2 | 2 | -2 | 33* | 39*
Cc1cc2c([nH]c3ccccc32)c(C)n1 | 33* | -2 | 0 | -4 | 28* | 25*
CSc1nc(Cc2ccccc2)cc(=O)[nH]1 | 0 | 3 | -1 | -2 | / | /
CCOc1ccccc1NC(=O)N1CCCc2ccccc21 | 0 | -1 | -1 | 0 | / | /
O=C(N[C@H](C(=O)N1CCC[C@H]1C(=O)NCc1ccccc1)c1ccccc1)c1ccc(Cl)c(Cl)c1 | 2 | 0 | 0 | / | / | /
COC(=O)c1cc2c(ccc3ccccc32)oc1=O | 65* | -2 | 0 | -2 | 67* | 74*
CC(=O)Nc1ccc(C2Nc3ccccc3C(=O)N2C2CCCCC2)cc1 (stereo not given) | 13* | 1 | 1 | -5 | 30* | 26* | K7 EDANS ctr=i
O=C(CN1CCN(c2ccccc2O)CC1)Nc1ccc2c(c1)OCCCO2 | 0 | -1 | 1 | 2 | / | /
CC(=O)Nc1c(-c2ccccc2)nc2ncccn12 | 22* | -2 | 1 | 2 | 60* | 57*
COC(=O)[C@]1(C#N)CC(=O)N(c2ccccc2)[C@@H]1c1ccccc1 | 0 | 0 | / | / | / | /
CCOC(=O)C1CCN(c2cc3c(cc2NC(=O)c2ccccc2)n(C)c(=O)n3C)CC1 | 20* | -5 | 0 | -3 | 12 | 12*
COc1ccc(NC(=O)c2ccc(S(=O)(=O)N3CC(C)CC(C)C3)cc2)cc1S(N)(=O)=O (stereo not given) | 18* | -2 | 0 | -1 | 24* | 14* | K7 EDANS ctr=i
CCCCN(CC)CCNC(=O)CCC(=O)Nc1ccc2nc(N3CCN(C)CC3)cc(C)c2c1 | 78* | -3 | 1 | -2 | 106* | 115*
CC(=O)c1cc2ccc(O)cc2oc1=O | 20* | -3 | 1 | -7 | 27* | 32*
CCc1cc2c(=O)nc3n(c2s1)Cc1ccccc1/C3=C(/O)c1ccccc1Cl | 13* | 2 | 1 | -4 | 16* | 23*
COCCNc1oc(/C=C/c2ccccc2)nc1C#N | 106* | 1 | 5 | -6 | 71* | 76*
C[C@@]12C(=O)NCC(=O)N1[C@@H]1c3cc(Br)ccc3OC[C@@H]1[C@@H]2c1ccccc1 | 0 | -1 | 1 | 0 | / | /
CCc1cc2c(=O)c(Oc3ccccc3F)c(C)oc2c(CN(C)C)c1O | 63* | -3 | 6.7* | -2 | 72* | 74*
CN1CCN(CCCNC(=O)c2ccc(/C=C3\Oc4ccccc4N(Cc4ccccc4F)C3=O)cc2)CC1 | -106 | 7 | 0 | -1 | / | /
CCn1c(Cc2cccs2)nnc1SCC(=O)Nc1ccc(Cl)cc1C | 0 | -2 | / | / | / | /
SMILES | proKLK7 act | SMARCA2 activ | MsrA inhibitor | bovine MsrA act | proKLK7 act conf | EDANS interfere | others
COc1ccc(-c2c(C#Cc3ccsc3)c3cc(-c4cccc5[nH]ccc45)ccc3n2C)cc1 | -4 | 2 | 1 | -7 | / | /
COc1cc2c(cc1OC)CN(C(=O)Cc1ccccc1)CC2 | 0 | -2 | 0 | -1 | / | /
COc1ccc(CCC[C@@H](CCC(=O)N(c2ccccc2)c2ccccc2)CCc2ccccc2)cc1 | -2 | -3 | / | / | / | /
COc1ccc(N=c2oc3cc(O)ccc3cc2C(=O)NCC2CCCO2)cc1 (stereo not given) | 16* | -1 | 0 | -3 | 8 | 11*
CCCCc1c(-c2ccccc2F)ncn1CCc1ccccc1OC | 0 | 0 | 0 | 0 | / | /
CN1C(=O)c2cccc3c(S(N)(=O)=O)ccc1c23 | 71* | 1 | 1 | -3 | 56* | 66*
O=[N+]([O-])c1cccc(-c2nnc(-c3ccccc3)o2)c1 | -1 | 3 | 0 | 0 | / | /
COc1ccc2ccccc2c1C=NNC(=O)c1cc(-c2ccc(C)cc2)n[nH]1 | 41* | -4 | / | / | -23 | -18
CNC(=O)c1cc2c(cn1)[nH]c1ccccc12 | 32* | 0 | 0 | 2 | 7 | 4.4*
COP(=O)(c1ccc(N(C)C)cc1)C(O)c1ccccc1 (stereo not given) | 29* | -1 | 1 | -1 | 0 | 0
Cc1coc2c1c(C)cc1oc(=O)c(CC(=O)NCCCN3CCCC3=O)c(C)c12 | 23* | 2 | 2 | -5 | 4 | 2
CC1Cc2ccccc2N1C(=O)c1cc2c(=O)n3ccccc3nc2n1C (stereo not given) | 2 | -2 | 1 | -2 | / | /
CC(C)CNc1ncnc2c1ncn2[C@H]1CN(CCN2CCOCC2)C[C@@H](CO)O1 | 0 | -6 | 0 | 0 | / | /
COc1ccc(C2C(C#N)=C(N)OC3=C2C(=O)CC(C)(C)C3)c([N+](=O)[O-])c1OC (stereo not given) | 0 | -1 | 0 | 0 | / | /
Cc1c(C)c2c(OCC(=O)NCc3ccco3)cc3c(c2oc1=O)CCC(C)(C)O3 | -2 | 2 | 0 | -8 | / | /
O=C(NCCc1c[nH]c2ccccc12)c1ccc2c(c1)ncn2C1CCCCC1 | 0 | 2 | / | / | / | /
O=C(O)c1ccc(N2N=C(c3ccccc3)CC2c2ccccc2)cc1 (stereo not given) | 64* | 4 | 4 | -4 | 64* | 75*
C[C@]12c3[nH]c4cc(-c5ccco5)ccc4c3CCN1C(=O)[C@@H](CC(=O)NCCCn1ccnc1)C[C@@H]2C(=O)N1CCCCC1 | 105* | -5 | 2 | -1 | 40* | 61*
CCOC(=O)c1cnn2c(C)cc(-c3ccc(F)cc3)nc12 | 26* | 5 | 1 | -11 | -4 | 17*
COc1cccc2c(=O)c3c(cnn3C)n(C)c12 | 49* | 3 | 1 | -3 | 68* | 67*
COC(=O)C1=CN(CC2CCCO2)C=C(C(=O)OC)C1c1cc(OC)c(OC)c(OC)c1 (stereo not given) | 16* | 1 | 0 | -3 | 0 | 0
CC1CCc2[nH]c3ccc(C(=O)NCCCOC(C)C)cc3c2C1 (stereo not given) | 14* | 0 | -1 | -2 | 12 | 12*

High-throughput results as filed in PubChem BioAssay.
